Most compounds without a hit are left out; they make up all but 3.5% or so of the library.
BJeLR lethal = BJeLR cell viability loss. BJeLR (HRASV12) viability, CellTiter-Glo ATP luminescence, 48 h. inhibition, % (concentration not given with the values). 0.17% of 300,000 active; in the data active = inhibition above about 50%; inconclusive = no clear call, values can overlap the other calls
Bead autofluor = compound fluorescence in toxin protease inhibitor counterscreen. compound autofluorescence counterscreen, microsphere flow cytometry; hits give high values. fluorescence intensity (test concentration not listed). 3.1% of 360,000 active. AID 624483; in the data active = fluorescence intensity above about 16000; inconclusive = no clear call, values can overlap the other calls
BoNT-A LC inh2 = inhibitors of Botulinum neurotoxin A light chain protease; multiplex microsphere protease substrate cleavage, flow cytometry; inhibition, % at 10 µM; 0.17% of 360,000 active
BoNT-F LC inh = inhibitors of Botulinum neurotoxin F light chain protease; 0.22% of 360,000 active; Multiplex microsphere protease cleavage assay, flow cytometry; inhibition, % at 10 µM; AID 588497; in the data active = inhibition above about 35%, passing the limit was not always enough; inconclusive = no clear call, values can overlap the other calls
Anthrax LF inh2 = anthrax lethal factor protease inhibition; inhibition, % at 10 µM; P15917; 0.12% of 360,000 active; multiplex microsphere protease cleavage assay, LF; AID 588501
Target sequence (P15917 whole entry, looked up): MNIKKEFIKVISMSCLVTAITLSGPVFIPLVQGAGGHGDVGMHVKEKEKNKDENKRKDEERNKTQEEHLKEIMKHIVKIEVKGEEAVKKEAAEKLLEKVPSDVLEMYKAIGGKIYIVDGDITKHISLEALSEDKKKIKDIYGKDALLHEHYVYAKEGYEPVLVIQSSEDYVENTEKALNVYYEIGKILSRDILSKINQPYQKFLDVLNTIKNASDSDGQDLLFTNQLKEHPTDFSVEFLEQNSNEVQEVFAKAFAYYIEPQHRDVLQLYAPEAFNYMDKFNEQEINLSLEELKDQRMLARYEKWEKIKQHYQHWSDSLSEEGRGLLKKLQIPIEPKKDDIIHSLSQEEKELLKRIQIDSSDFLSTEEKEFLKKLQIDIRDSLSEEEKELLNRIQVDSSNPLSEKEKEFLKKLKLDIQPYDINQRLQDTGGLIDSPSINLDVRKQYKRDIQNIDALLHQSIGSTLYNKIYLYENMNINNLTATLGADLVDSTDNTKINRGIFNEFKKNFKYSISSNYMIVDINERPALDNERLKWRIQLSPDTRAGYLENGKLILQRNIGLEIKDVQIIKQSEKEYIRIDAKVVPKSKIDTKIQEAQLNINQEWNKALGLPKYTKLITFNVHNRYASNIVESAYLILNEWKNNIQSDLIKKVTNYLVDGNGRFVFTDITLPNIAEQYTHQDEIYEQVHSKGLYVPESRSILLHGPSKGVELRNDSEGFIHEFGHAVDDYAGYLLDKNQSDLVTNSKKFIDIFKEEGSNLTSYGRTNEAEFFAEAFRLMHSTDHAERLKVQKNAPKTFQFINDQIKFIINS
Large screens that a line does not name were inactive. Rule as the data show it, unless noted: active = inhibition above about 30%; inconclusive = no clear call, values can overlap the other calls; inactive = below that.

COCCSc1ccccc1C(=O)NCc1ccc(S(N)(=O)=O)cc1	Bead autofluor 23008, BoNT-A LC inh2 inconclusive
Cc1ccccc1C(NC(N)=O)c1ccccc1 (stereo unspecified)	Bead autofluor 16482
Cc1cc(NC(=O)COC(=O)c2c(C)nn(Cc3ccccc3Cl)c2Cl)no1	Bead autofluor 24183
COC(=O)c1ccc(OCC2c3cc(OC)c(OC)cc3CCN2C(C)=O)cc1 (stereo unspecified)	none
O=C(Nc1ccc(S(=O)(=O)N2CCN(Cc3ccccc3)CC2)cc1)c1cnccn1	Bead autofluor 16875
O=C(NC1CCCCC1)C(c1cccnc1)N(C(=O)CCl)c1ccccc1Cl (stereo unspecified)	BoNT-F LC inh 38
Cc1n[nH]c(=O)nc1NC(C)c1ccccc1 (stereo unspecified)	Bead autofluor 22579
COc1ccc(CNC(=O)CCS(=O)(=O)c2ccc3c(c2)oc(=O)n3C)cc1	none
O=C(NC(=S)N1CCN(c2nc(-c3ccccc3)cs2)CC1)c1cncc(Br)c1	none
Cc1nnc(NC(=O)C2CCN(S(=O)(=O)c3ccc(F)c(Cl)c3)CC2)o1	Bead autofluor inconclusive (no result: BJeLR lethal)
O=S(=O)(Nc1ccc2c(c1)nc1n2CCOC1)c1ccc(Cl)cc1	Bead autofluor 22037
O=C(/C=C/c1ccccc1)NCCS(=O)(=O)N1CCN(c2ccc(F)cc2)CC1	none
O=C(O)CCSCC(=O)Nc1c(C(=O)C2CC2)oc2ccccc12	BoNT-F LC inh inconclusive
COc1ccc2nc(C)cc(N3CCN(c4ccccc4)CC3)c2c1	none
NS(=O)(=O)c1ccc(CNC(=S)Nc2ccc(Cl)c(Cl)c2)cc1	none
Cn1c(CS(=O)Cc2c(Cl)cccc2Cl)nnc1SCc1c(Cl)cccc1Cl (stereo unspecified)	Bead autofluor 16613
Fc1ccc(CN2CCCCCCC2)c(F)c1	none (no result: BJeLR lethal)
O=C(CSc1ncnc2scc(-c3ccc(F)cc3)c12)c1ccc2c(c1)OCCO2	none
CCC(C)(C)n1nnnc1C(C(C)C)N(CCN1CCOCC1)Cc1cc2cccc(C)c2[nH]c1=O (stereo unspecified)	Bead autofluor 21802
O=C(c1ccncc1)N(Cc1cc2ccccc2[nH]c1=O)C1CCCCC1	Bead autofluor 20954
CC(C)CCNC(=O)C1CCN(c2nc3ccccc3o2)CC1	Bead autofluor 16365
CCCCOCCCNC(=O)C[C@@H]1C[C@@]2(C(=O)OC)CCCCC=C2N(Cc2cccc3ccccc23)C1=O	none (no result: BJeLR lethal)
O=C(O)CNC(=O)c1ccccc1NC(=O)c1ccco1	Bead autofluor 22742 (no result: BJeLR lethal)
COC(=O)CSc1nc(C)c2c(n1)CCCC2	none
CCCCCCN1C=CC(=C2C(=O)c3ccccc3C2=O)C=C1	none
COCCCNC(=O)/C=C/c1ccc(Cl)cc1	none
O=C(c1cccs1)N1C[C@H](n2cc(C3CC3)nn2)[C@@H](O)C[C@@H]1c1ccc(Cl)cc1	none (no result: BJeLR lethal)
Cc1cc(C(=O)N2CCCCCC2)cs1	Bead autofluor 23371
COc1ccc(C(C(=O)NC2CCCCC2)N(C(=O)CCl)c2ccc(OC)cc2)cc1 (stereo unspecified)	BJeLR lethal 118
O=S(=O)(Nc1ccc(C(O)(C(F)(F)F)C(F)(F)F)cc1)c1cccc2ccccc12	none (no result: BJeLR lethal)
O=C(NC1CCCCC1)N1CCCC(c2nc3ccccc3[nH]2)C1 (stereo unspecified)	none
CSc1nncn1/N=C/c1ccccc1F	Bead autofluor 23258, BoNT-A LC inh2 inconclusive
O=C(Cn1c(=O)c2c(ncn2Cc2ccccc2)n(Cc2ccccc2)c1=O)NC1CC1	Bead autofluor 19673
Cc1cc(NC(=O)COC(=O)c2cccc(OCc3ccccc3)c2)no1	Bead autofluor 20597
CCNC(=O)C1(c2ccccc2)CCCC1	none
CCN(CC)c1nc2ccccc2n2cnnc12	Bead autofluor 23917
Cc1ccc2c(c1)[C@@H]1CN(C)CC[C@@H]1N2C(=O)Nc1cccc(C(F)(F)F)c1	Bead autofluor 23738
COc1ccc2c(C)cc(SCc3c(C)noc3C)nc2c1	Bead autofluor 22377
Cc1oc2c(c1C(=O)c1ccc(Cl)cc1)C(=O)C(=O)c1ccccc1-2	BoNT-A LC inh2 30.1
O=C([C@H]1O[C@@H](n2ccc(=O)[nH]c2=O)[C@H](O)[C@@H]1O)N1CCC(F)(F)CC1	none (no result: BJeLR lethal)
O=C(CN1CCCCC1)N/N=C/c1ccc(Cl)cc1Cl	BoNT-F LC inh 42
O=C1C2C3C=CC(C3)C2C(=O)N1CC1CCCO1 (stereo unspecified)	Bead autofluor 20157, BoNT-A LC inh2 inconclusive (no result: BJeLR lethal)
Cc1cc(C)n2nc(C(=O)Nc3cccc(S(=O)(=O)N(C)c4ccccc4)c3)nc2n1	none
O=C(Nc1ccccc1Cl)c1cc(C2CCCCN2C(=O)CCCc2ccccc2)on1 (stereo unspecified)	none (no result: BJeLR lethal)
C=C(C)CSc1nnc2n(N)c(=O)c3ccccc3n12	none
COc1ccc([C@@H]2C[C@H]3CN(Cc4ccccc4OC)C(=O)[C@]34CCCN24)cc1C	Bead autofluor 19989
COc1cc(C2c3cc4c(cc3CC3COC(=O)N32)OCO4)cc(OC)c1OC (stereo unspecified)	none (no result: BJeLR lethal)
CN1CCN(c2ccccc2NC(=O)c2cc3ccccc3o2)CC1	Bead autofluor 21317
O=C(c1ccc(Br)c(S(=O)(=O)N2CCCCC2)c1)N1CCCCC1	none
COc1ccc(CC(=O)NCCc2ccc(S(N)(=O)=O)cc2)cc1	Bead autofluor 19944, BoNT-A LC inh2 inconclusive
COCCn1c(SCC(=O)NC2CCCCC2)nnc1-c1ccco1	none
COc1ccc(N2C(=O)NC(NC(=O)c3ccncc3)(C(F)(F)F)C2=O)cc1 (stereo unspecified)	Bead autofluor 22275
COCCNC(=O)CSc1nc2cc3c(cc2c(=O)n1Cc1ccco1)OCO3	none
COc1cc(C(=S)N2CCCC2)cc(OC)c1O	Bead autofluor 20756 (no result: BJeLR lethal)
COc1ccc(N(C(=O)Cc2cccs2)C(C(=O)NC2CCCC2)c2ccncc2)cc1 (stereo unspecified)	none
CC1(C(=O)Nc2nccs2)Cc2ccccc2C(=O)O1 (stereo unspecified)	none
CC(C)SCCCCOc1ccc2ccccc2c1	Bead autofluor 21736
Cc1cccc2c1OCC/C2=N\NC(=O)COc1ccccc1Cl	Bead autofluor 22273
O=C(CN1CCN(c2ccccc2)CC1)Nc1c(C(=O)C2CC2)oc2ccccc12	Bead autofluor 20951, BoNT-A LC inh2 inconclusive
CCN1CCN(S(=O)(=O)c2cccc([N+](=O)[O-])c2)CC1	none
CC1(C)Cc2cccc(OCC(=O)OCC(=O)Nc3ccc(S(N)(=O)=O)cc3)c2O1	none (no result: BJeLR lethal)
COc1nc(N/N=C/c2ccccc2F)nc(N2CCCCC2)n1	Bead autofluor 22376
CC(=O)Nc1ccc(S(=O)(=O)N(c2cccnc2)S(=O)(=O)c2ccc(NC(C)=O)cc2)cc1	Bead autofluor 23675
CCOC(=O)CSc1nnc2n(C3CCCCC3)c(=O)c3c4c(sc3n12)CCCC4	Bead autofluor 23468
CSc1ccc(CN2C(=O)C(C)ON=C2c2ccccc2F)cc1 (stereo unspecified)	none (no result: BJeLR lethal)
O=S(=O)(c1cccc(-c2cn3ccccc3n2)c1)N1CCCCC1	none
O=c1nc(NCc2ccccc2Cl)cn[nH]1	none
COc1ccccc1/C=C/C=C1\Oc2c(ccc(O)c2CN2CCN(CCO)CC2)C1=O	BoNT-A LC inh2 31.0
